Sampled rows, rich in hits. Any-hit rate of the full collection: about 5.9%.
GALK inhibitor = qHTS Assay for Inhibitors of Human Galactokinase (GALK); P51570; 0.007% of 270,000 active; Potency, µM (highest dose often 57.5 µM), hits mostly inhibitors; Purified GALK, Kinase-Glo residual ATP luminescence
Target sequence (P51570 whole entry, looked up): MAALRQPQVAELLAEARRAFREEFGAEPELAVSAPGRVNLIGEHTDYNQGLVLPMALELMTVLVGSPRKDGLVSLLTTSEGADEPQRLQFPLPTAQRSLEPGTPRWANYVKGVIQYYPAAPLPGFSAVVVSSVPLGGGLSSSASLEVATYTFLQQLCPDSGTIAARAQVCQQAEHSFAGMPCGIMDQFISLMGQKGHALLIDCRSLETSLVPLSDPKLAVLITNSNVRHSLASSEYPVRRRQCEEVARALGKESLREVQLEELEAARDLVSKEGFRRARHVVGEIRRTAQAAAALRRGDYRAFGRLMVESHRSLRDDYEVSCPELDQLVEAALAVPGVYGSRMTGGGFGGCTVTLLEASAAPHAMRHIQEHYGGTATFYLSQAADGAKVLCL
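Luminescence from leftover ATP (Ultra-Glo luciferase/luciferin) served as read-out after a 1 h room-temperature reaction of 5 nM GALK with 35 uM ATP and 100 uM galactose.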
TrxR1 substrate = qHTS Assay for Substrates of Mammalian Selenoprotein Thioredoxin Reductase 1 (TrxR1): qHTS | Potency, µM (highest dose often 114 µM) | 0.01% of 390,000 active | Thioredoxin reductase 1, cytoplasmic (Rattus norvegicus), O89049 | purified TrxR1 substrate turnover, NADPH consumption readout; note: nearly all actives have a fitted effect of over 50% in size
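Rat TrxR1, dispensed at 90 nM, was prereduced with 400 uM NADPH (final) for 5 min at ~22 deg C, then incubated with compound 15 min before 400 uM selenite. A first-read NADPH fluorescence drop versus no-compound background flagged substrates.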
Gal4-VP16 FLuc = VP16 counterscreen qHTS for inhibitors of ROR gamma transcriptional activity; Potency, µM (highest dose often 53.6 µM), hits mostly inhibitors; 3.5% of 310,000 active; Drosophila S2 Gal4-VP16 UAS-luciferase, luminescence, 20 h;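 note: Gal4-VP16 expression switched on by copper sulfate through the metallothionein promoter; nearly all actives have a fitted effect of over 50% in size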
TrxR1 inh = qHTS Assay for Inhibitors of Mammalian Selenoprotein Thioredoxin Reductase 1 (TrxR1): qHTS; Potency, µM (doses to about 114 µM), actives largely listed as inhibitors; 1% of 390,000 active; recombinant rTrxR1, NADPH fluorescence consumption, selenite substrate; Thioredoxin reductase 1, cytoplasmic (Rattus norvegicus), O89049; AID 588453, 2011; note: nearly all actives have a fitted effect of over 65% in size
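Rat TrxR1 (90 nM in the dispensed reagent) was pre-reduced with 400 uM NADPH for 5 min at room temperature, then incubated with compound for 15 min. After 400 uM selenite was added, NADPH fluorescence (Ex 340/Em 450 nm) was followed for 8 min.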
RORg inh = qHTS for inhibitors of ROR gamma transcriptional activity | Nuclear receptor ROR-gamma (Mus musculus), P51450 | Drosophila S2 Gal4-RORgamma UAS-luciferase reporter, 20 h | Potency, µM (series often up to 53.6 µM), hits mostly inhibitors | 5.4% of 310,000 active | AID 2551, 2010; note: nearly all actives have a fitted effect of over 60% in size
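Compounds are pin-transferred onto Drosophila Schneider cells expressing a copper-inducible Gal4–ROR gamma transactivation domain fusion. After 1 hr, copper sulfate is added to 700 uM final; luciferase is read 20 hr later.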
FBPA coupling cs = qHTS Assay for Inhibitors of Fructose-1,6-bisphosphate Aldolase from Giardia Lamblia: Coupling assay counterscreen; coupling enzyme system counterscreen, AmpLite Red fluorescence; activity change, negative = inhibition, % at 58.2 µM, hits read low; 0.67% of 290,000 active; AID 2472, 2010; in the data active = activity change below about -30%
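Coupling enzymes only (glyceraldehyde-3-phosphate) + compound, at 57.5 uM final, 10 min RT; add substrate/coupling/AmpLite Red mix, 20 min RT; fluorescence ex 525/em 598 nm. Actives flag coupling-system interference.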
Each line names hits and unclear results; the compound was inactive in the other large screens. Unless noted, calls come from the whole dose curve; as a rule, active = well fitted curve in the direction sought with a large enough effect; inconclusive = small, poorly fitted or top-dose-only effect, or another doubt; inactive = no such curve, though single readings can be large; an effect the other way counts as inactive or inconclusive.

Cc1cccc(NC(=S)NC(=O)CCc2ccccc2)c1	Gal4-VP16 FLuc inconclusive, TrxR1 inh inconclusive, RORg inh 10µM
COc1ccc(C2CC(=O)N(C)c3ccccc3S2)cc1OC (configuration not stated)	Gal4-VP16 FLuc inconclusive, RORg inh 7.94µM
CCC1CC=CC2C1C(=O)N(Cc1ccccc1)C2c1cccc([N+](=O)[O-])c1 (configuration not stated)	Gal4-VP16 FLuc inconclusive, TrxR1 inh inconclusive, RORg inh inconclusive (no result: GALK inhibitor)
COc1ccccc1/C=C(/NC(=O)c1ccccc1)C(=O)NCCCn1ccnc1	none
CCn1c2ccccc2c2n[nH]c(=S)nc21	Gal4-VP16 FLuc 8.91µM, RORg inh 3.98µM
C/C(=N\NC(=S)NCc1ccccc1)c1ccc(C)o1	Gal4-VP16 FLuc 7.1µM, RORg inh 2.2µM
COCc1cc(Sc2ccc(Cl)cc2)nc(C)n1	none
FC(F)Oc1ccc(NC(=S)Nn2cnnc2)cc1	none
C/C=C\C=C/C(=O)Nc1cccc(C2=NOC3(C2)C[C@@H](C(N)=O)N(C(=O)C2(C)CC2)C3)c1 (some centres not stated)	TrxR1 inh 28.2µM
O=C(c1cc(-c2ccc(F)cc2)on1)N1CCCC1	RORg inh 14µM
COc1cccc(/C=N/NC(=O)c2ccncc2)c1OC(=O)c1ccc(Br)cc1	Gal4-VP16 FLuc 11µM, RORg inh 5µM (no result: FBPA coupling cs)
CCC(=O)Nc1cccc(NC(=S)NC(=O)Cc2ccccc2)c1	TrxR1 inh inconclusive
Cc1ccc(NC(=S)/N=C(\N)Nc2nc(C)c3cc(C)c(C)cc3n2)cc1C	Gal4-VP16 FLuc 5.01µM, RORg inh 2.24µM
O=C(O)c1ccccc1N/N=C/c1cc(Br)cc(Br)c1O	Gal4-VP16 FLuc inconclusive
O=C(Nc1ccc(F)c(Cl)c1)N1CCC(CN2CCOCC2)CC1	none (no result: GALK inhibitor, Gal4-VP16 FLuc, RORg inh, FBPA coupling cs)
CCOC(=O)C1(C)C=C(Nc2ccccc2)C(=O)N1c1ccccc1 (configuration not stated)	none
S=c1[nH]nc(COc2ccc3ccccc3c2)o1	Gal4-VP16 FLuc 3.98µM, RORg inh inconclusive
O=C(Nc1ccccn1)C1(c2ccccc2)CCCC1	Gal4-VP16 FLuc 20µM
Cc1ccc(C(=O)O)cc1-c1ccc(/C=C2/NC(=O)N(c3ccccc3)C2=O)o1	TrxR1 inh inconclusive, RORg inh inconclusive
CCCSc1nc2c(c(=O)n(C)c(=O)n2C)n1C	none
Cc1cc(C)c2sc(NNC(=O)C3COc4ccccc4O3)nc2c1 (configuration not stated)	Gal4-VP16 FLuc 18µM, RORg inh 2.8µM (no result: GALK inhibitor)
CN(C)c1ccc(/C=N/NC(=O)c2ccc(NC(=O)c3ccccc3)cc2)cc1	none
Cn1c(=O)oc2cc(S(=O)(=O)N3CCCC(C(=O)NC4CCCc5ccccc54)C3)ccc21 (configuration not stated)	Gal4-VP16 FLuc 0.1µM, RORg inh inconclusive
CCCN(CC(=O)Nc1ccccc1C)C(=O)c1ccc(-c2ccc([N+](=O)[O-])cc2)o1	TrxR1 inh 3.55µM (no result: GALK inhibitor, Gal4-VP16 FLuc, RORg inh, FBPA coupling cs)
Cc1sc(NC(=O)/C=C/c2ccco2)c(C(=O)OC(C)C)c1C	Gal4-VP16 FLuc 15.8µM, RORg inh inconclusive
CCC(C)n1c(=S)[nH]c2c(sc3ccc([N+](=O)[O-])cc32)c1=O (configuration not stated)	Gal4-VP16 FLuc 1.26µM, RORg inh 0.631µM
CCc1[nH]c(=O)[nH]c1C(C)S(=O)(=O)c1ccc(C)cc1 (configuration not stated)	Gal4-VP16 FLuc inconclusive, TrxR1 inh 1.1µM, RORg inh 14µM
COc1cccc(OC)c1C(=O)NC(=S)N1CCCCC1c1cccnc1 (configuration not stated)	TrxR1 inh inconclusive, RORg inh 22µM (no result: GALK inhibitor)
COc1ccc(S(=O)(=O)Nc2ccc(F)c(Cl)c2)cc1OC	Gal4-VP16 FLuc 7.1µM
CC(C)OC(=O)c1ccc(NCc2cc(O)ccc2O)cc1	none (no result: GALK inhibitor, Gal4-VP16 FLuc, RORg inh, FBPA coupling cs)
COc1cccc(-c2coc3cc4oc(=O)c(CCC(=O)O)c(C)c4cc23)c1	Gal4-VP16 FLuc 12.6µM
N/C(=N\OC(=O)c1ccc(Cl)cc1Cl)c1ccccc1	Gal4-VP16 FLuc inconclusive, RORg inh 5.01µM
O=C1CCC(=O)N1CCC(c1ccc(F)cc1)c1ccco1 (configuration not stated)	TrxR1 inh inconclusive
COc1cc(/C=C(\CC(=O)O)c2nc3ccccc3s2)ccc1OCC(=O)Nc1ccccc1F	none (no result: GALK inhibitor, Gal4-VP16 FLuc, RORg inh, FBPA coupling cs)
CCN(CC)CCOc1ccc2c(c1)C(=NO)c1cc(OCCN(CC)CC)ccc1-2	none (no result: GALK inhibitor)
Cc1ccc(/C=C/C(=O)Nc2ccccc2C(N)=O)cc1	Gal4-VP16 FLuc inconclusive, RORg inh 3.5µM
C(=N\Nc1ccccn1)/c1ccc(N2CCOCC2)cc1	RORg inh inconclusive
Cc1ccc(NC(=S)Nc2cc(-c3ccccc3)[nH]n2)cc1Cl	Gal4-VP16 FLuc 2.24µM, RORg inh 0.794µM
C[C@@H]1NC(=O)[C@H](CCCN=C(N)N)NC(=O)c2cc([N+](=O)[O-])cc(I)c2OCC[C@@H](C(N)=O)NC1=O	none (no result: GALK inhibitor, TrxR1 substrate, TrxR1 inh)
O=C(CCNS(=O)(=O)c1ccccc1F)N1CCN(C/C=C/c2ccccc2)CC1	none (no result: GALK inhibitor, Gal4-VP16 FLuc, RORg inh, FBPA coupling cs)
CCC(CC)c1nnc(NC(=O)c2cc(-c3ccccc3)nc3ccccc23)s1	Gal4-VP16 FLuc 11µM, RORg inh 10µM
CC(C)COc1ccc(C(=O)CCN2CCCCC2)cc1	Gal4-VP16 FLuc 11µM, TrxR1 inh 1.4µM, RORg inh 7.1µM
COCCCNC(=O)C(=O)N/N=C/c1cc2c(cc1Br)OCO2	none
COc1cc(O)c(CCO)c2c1C(=O)C[C@@H](C)O2	none
CC(C)CSc1nnc2c3ccccc3n(C)c2n1	Gal4-VP16 FLuc inconclusive
O=c1c(O)c(-c2cccs2)oc2ccccc12	RORg inh 22µM
Clc1ss/c(=N\c2ccccn2)c1Cl	none (no result: Gal4-VP16 FLuc)
O=C(Nc1ccc([N+](=O)[O-])cc1Cl)c1cc(Cl)ccc1O	Gal4-VP16 FLuc 1.26µM, TrxR1 inh inconclusive, RORg inh 1.26µM (no result: GALK inhibitor)
O=[N+]([O-])c1ccc(/C=N/N=C/c2ccc([N+](=O)[O-])o2)o1	Gal4-VP16 FLuc 4.5µM, TrxR1 inh 2.5µM, RORg inh 1.1µM
COc1ccc(CCCc2n[nH]c(=S)o2)cc1	RORg inh 12.6µM
CC(C)CC1(C(=O)NCC2CC2)C=CCN1C(=O)c1ccccc1 (configuration not stated)	Gal4-VP16 FLuc inconclusive (no result: GALK inhibitor, TrxR1 substrate, TrxR1 inh)
COc1ccc(-n2c(NC(=O)c3ccc(Br)o3)c(C#N)c3nc4ccccc4nc32)cc1	Gal4-VP16 FLuc inconclusive (no result: TrxR1 substrate, TrxR1 inh)
CCn1c(CCc2ccccc2)nc2ccccc21	Gal4-VP16 FLuc inconclusive, RORg inh inconclusive
